FLuc counter – qHTS profiling assay for firefly luciferase inhibitor/activator using purifed enzyme and Km concentrations of substrates (counterscreen for miR-21 project); purified FLuc, Km substrates, luminescence inhibition; Potency, µM (series often up to 57.5 µM), inactives show top-dose activity change, negative = inhibition, usual class: inhibitors; 6.9% of 360,000 active; AID 588342, 2011;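 note: plate controls were vehicle for no effect and reference inhibitor for full effect; nearly all actives have a fitted effect of over 55% in size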
Target sequence (P08659 whole entry, looked up): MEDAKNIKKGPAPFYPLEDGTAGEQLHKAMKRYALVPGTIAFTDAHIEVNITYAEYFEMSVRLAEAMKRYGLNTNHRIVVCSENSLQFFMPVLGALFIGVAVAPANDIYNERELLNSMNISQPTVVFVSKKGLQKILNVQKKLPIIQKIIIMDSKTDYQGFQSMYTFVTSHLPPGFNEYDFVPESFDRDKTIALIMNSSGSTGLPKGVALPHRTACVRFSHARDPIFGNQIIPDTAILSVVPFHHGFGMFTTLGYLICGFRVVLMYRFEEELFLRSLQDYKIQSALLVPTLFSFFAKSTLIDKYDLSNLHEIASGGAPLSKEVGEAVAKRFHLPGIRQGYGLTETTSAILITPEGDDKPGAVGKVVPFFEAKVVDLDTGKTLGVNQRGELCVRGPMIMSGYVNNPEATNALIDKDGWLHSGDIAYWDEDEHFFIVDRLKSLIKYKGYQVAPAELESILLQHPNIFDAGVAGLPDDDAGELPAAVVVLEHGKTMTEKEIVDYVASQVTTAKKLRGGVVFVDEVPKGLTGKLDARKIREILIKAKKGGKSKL
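Biochemical qHTS of compounds, final roughly 60 µM downward over six points, against 10 nM purified firefly luciferase using Km concentrations of substrates (10 uM D-luciferin, 10 uM ATP) in Tris acetate pH 7.5 buffer; luminescence output.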
NPC1 prom act – qHTS Assay for NPC1 Promoter Activators. Huh7 NPC1 promoter luciferase reporter, 24 h. Potency, µM (doses to about 9.22 µM), without a hit: at the highest dose activation, actives largely listed as activators. 2.4% of 320,000 active; note: % of control where 0% means no effect; nearly all actives have a fitted effect of over 60% in size
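Quantitative HTS used a cell-based reporter: Huh7 cells stably bearing the NPC1 promoter upstream of luciferase were treated with compounds for 24 h, and promoter activation was read as luminescence.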
ELG1 genotox – qHTS screen for small molecules that induce genotoxicity in human embryonic kidney (HEK293T) cells expressing luciferase-tagged ELG1; HEK293T ELG1-luciferase reporter, luminescence, 16 h; Potency, µM (series often up to 46 µM), for inactives: at the highest dose activity change, positive = activation, hits mostly activators; 1.3% of 330,000 active; AID 504466, 2011; note: % of control where 0% means no effect; nearly all actives have a fitted effect of over 60% in size
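After overnight (16 hr) compound treatment at 37 °C, ELG1-luciferase HEK293T cells were lysed with ONE-Glo; luminescence quantified 30 min later at room temperature.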
ELG1 DNA repair – qHTS screen for small molecules that inhibit ELG1-dependent DNA repair in human embryonic kidney (HEK293T) cells expressing luciferase-tagged ELG1; HEK293T ELG1-luciferase reporter, luminescence, 16 h; DNA damage induced by 5-fluorouridine; Potency, µM (highest dose often 46.1 µM), for the others: at the highest dose activity change, negative = inhibition, hits mostly inhibitors; 2.3% of 330,000 active; AID 504467, 2011; note: % is set by controls: 0 for no effect and ±100 for the full control effect; nearly all actives have a fitted effect of over 55% in size
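In this reporter screen, reduction of luminescence relative to DMSO vehicle indicated activity. Compounds and 5-fluorouridine were added together to 2,000 cells per well, incubated for 16 hr at 37 °C, then developed with ONE-Glo.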
Rab9 promoter act – qHTS Assay for Rab9 Promoter Activators; Huh7 Rab9 promoter-luciferase reporter, luminescence, 24 h; Potency, µM (doses to about 9.22 µM), for inactives: at the top dose activation, negative = inhibition, usual class: activators; 2.8% of 320,000 active; note: % of control where 0% means no effect; nearly all actives have a fitted effect of over 60% in size
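Quantitative HTS format; Huh7 Rab9-luciferase reporter cells (1500/well) receive compound 2 h post-plating, incubate 24 h at 37 °C, then get luciferase reagent for 10 min before luminescence reading.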
SMN2 splice up – qHTS Assay for Enhancers of SMN2 Splice Variant Expression; HEK293 SMN2-luciferase splicing reporter, luminescence, 30-36 h; Potency, µM (highest dose often 46.1 µM), for inactives: at the highest dose activity change, positive = activation, actives largely listed as activators; AID 1458, 2008; 2.8% of 210,000 active; note: % of control where 0% means no effect; nearly all actives have a fitted effect of over 55% in size
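HEK293 cells carry an SMN2 […]–luciferase reporter in which exon 7 inclusion puts luciferase in frame. Cells were plated 10-12 h before compound addition, then incubated 30-36 h at 37C. ONE-Glo luminescence was read; sodium butyrate at 4.5 mM final served as control.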
The depositor's hits bear a star; ? = inconclusive; . = not tested or not shown; [ ] = another dose, or the depositor's remark. Most compounds without a hit are left out; they make up all but 9.4% or so of the library. Calls come from the whole dose curve; as a rule, active = well fitted curve in the direction sought with a large enough effect; inconclusive = small, poorly fitted or top-dose-only effect, or another doubt; inactive = no such curve, though single readings can be large; an effect the other way counts as inactive or inconclusive. Potency is the fitted concentration of half-maximal effect.

SMILES | FLuc counter | NPC1 prom act | ELG1 genotox | ELG1 DNA repair | Rab9 promoter act | SMN2 splice up
O=C(Nc1ccc(Cl)cn1)c1ccc(COc2ccccc2Br)o1 | ? | 28% | 5% | ? | ? | 13µM*
O=C1N=C(N2CCOCC2)S/C1=C1\C(=O)N(Cc2ccccc2)c2ccc(Br)cc21 | ? | 11% | 12% | 1% | 15% | -5%
Cc1sc2ncn(CC(=O)N(C)c3ccc(C(C)C)cc3)c(=O)c2c1S(=O)(=O)N1CCC(C)CC1 | -4% | . | . | . | . | -6%
Cc1ccc(-c2nc(CCNC(=O)c3ccco3)cs2)cc1 | 17µM* | -10% | -9% | ? | -2% | .
O=S(=O)(NCCc1csc2nc(-c3ccc(Cl)cc3)nn12)c1ccc(Oc2ccccc2)cc1 | -3% | . | . | . | . | .
COc1ccc(/C=C2\Oc3cc(OCC(=O)N4CCC[C@H]4CO)ccc3C2=O)c(OC)c1 | 13µM* | -4% | 4% | ? | 2% | .
CC(=O)Nc1ccc(-c2csc(N/N=C(/C)c3ccccc3)n2)cc1 | 21µM* | 24% | -11% | 21µM* | 10% | .
Cc1ccc(C(=O)NCC(c2ccc(F)cc2)N2CCOCC2)s1 (configuration not stated) | . | . | -1% | ? | . | .
CCn1c(C)nnc1SCC(=O)Nc1ccc(N2CCOCC2)cc1 | ? | 2% | 1% | ? | 4% | .
CC1=C(C(=O)Nc2ccc(C)c(C)c2)C2(CCCCCC2)OC1=O | 2% | . | . | . | . | .
C[C@H](NC(N)=O)C(=O)Nc1ccc(OCc2ccccc2)cc1 | ? | ? | 14% | ? | 3.5µM* | 16µM*
CCC(C)NC(=O)CSc1nc2cc3c(cc2c(=O)n1CCCCCC(=O)NCc1ccc(OC)cc1)OCO3 (configuration not stated) | -2% | . | . | . | . | .
Cc1cc(C)nc(NC(=O)/C=C/c2ccccc2Cl)c1 | 3µM* | ? | ? | ? | ? | 13µM*
CCN(CC)c1ccc(C(=S)NC2CCCCC2)cc1 | 15µM* | 11% | ? | 3% | 15% | ?
COc1ccc2[nH]c3c(NCCCOC(C)C)ncnc3c2c1 | 6µM* | 1.8µM* | ? | ? | 0.79µM* | .
CCc1ccccc1N1CC(c2nc3ccccc3n2CCC2CCCCC2)CC1=O (configuration not stated) | -13% | . | . | . | . | -14%
O=C(Nc1sc2c(c1C(=O)NCc1ccco1)CCCC2)c1ccc2c(c1)OCO2 | 12µM* | 0% | 10µM* | ? | ? | ?
N/C(=N\OC(=O)CCCc1ccccc1)c1ccccn1 | 2.1µM* | 5% | 2% | ? | 0% | 26%
Cc1cc(C(=O)COC(=O)c2ccc(O)cc2)c(C)n1CC1CCCO1 (configuration not stated) | 4.8µM* | 1.8µM* | ? | ? | 4µM* | 23%
CCOc1ccc(-n2cc(C(=O)Nc3ccccc3OCC)c3cc(OC)c(OC)cc3c2=O)cc1 | 0% | . | . | . | . | 4%
COc1cc(OC)c2c(C)c(CC(=O)NCc3ccccc3OC)c(=O)oc2c1 | -3% | . | . | . | . | 3%
O=C(Nc1nnc(SCC(=O)N2CCCc3ccccc32)s1)c1ccc2ccccc2c1 | 1.2µM* | ? | ? | ? | 2.8µM* | 11µM*
CCC(CC)C(=O)Nc1ccc(C(=O)Nc2cc(C)on2)cc1 | 0% | 5% | -12% | 5% | -2% | -38%
COc1ccc(NC(=O)CN2CCCN(Cc3ccc(Cl)cc3)S2(=O)=O)cc1Cl | -12% | . | . | . | . | -24%
O=C(Nc1ccc(F)c(F)c1)c1cc(S(=O)(=O)NCc2ccc3c(c2)OCO3)ccc1F | 0% | . | . | . | . | .
SMILES | FLuc counter | NPC1 prom act | ELG1 genotox | ELG1 DNA repair | Rab9 promoter act | SMN2 splice up
CCOc1ccc(CCNC(=O)Cn2ncn3c(cc4ccccc43)c2=O)cc1OCC | 5% | . | . | . | . | 8%
Cc1cccc2c1cnn2C(=O)Nc1ccc(Br)cc1F | ? | 0.28µM* | 5% | 6% | ? | .
Cc1ccsc1/C=C1\Oc2cc(OCC(=O)c3ccccc3)ccc2C1=O | 2.7µM* | 10% | 7% | -19% | 1% | -7%
COc1ccc(C(=O)N/N=C/c2sc3ccccc3c2O)cc1 | 13µM* | -30% | ? | ? | -42% | -95%
COc1ccc(-c2nnc(SCC(=O)c3ccc(NC(C)=O)cc3)o2)cc1OC | 1% | . | . | . | . | .
CCCCn1c(SCC(=O)c2ccccc2)nc2sc3c(c2c1=O)CCCC3 | 7% | . | . | . | . | -8%
COC(=O)c1sc2cccc(F)c2c1S(=O)(=O)N1CCN(c2ccc(F)cc2)CC1 | -2% | . | . | . | . | .
COc1cc(SC)ccc1C(=O)Nc1ccccn1 | 0.48µM* | 0.79µM* | ? | ? | 0.79µM* | .
COc1ccc(CC(=O)O/N=C(\N)c2ccc(OC)cc2)cc1 | ? | 10% | 7% | ? | 24% | .
O=c1c2c([nH]c3ccccc13)CCCC2 | -1% | 4% | -4% | -3% | 2% | -24%
CCN(CC)c1cc2c(cc1F)c(=O)c(S(=O)(=O)c1cccc(C)c1)cn2C | 2% | . | . | . | . | .
CC(=O)c1ccc(NC(=O)CSc2nnc3ccc(-c4ccc(Cl)cc4)nn23)cc1 | -1% | . | . | . | . | .
CCn1nnc(NC(=O)c2cc3ccccc3o2)n1 | 15µM* | ? | 15µM* | ? | ? | 32µM*
Clc1cccc(-n2ncc3c(N4CCCCCC4)ncnc32)c1 | 1.7µM* | . | . | . | . | .
O=c1[nH]c(C2CCN(S(=O)(=O)Cc3ccccc3)CC2)nc2c1nnn2Cc1ccccc1Cl | 2% | -4% | -9% | 26µM* | -3% | .
O=C(NCc1ccccn1)Nc1cccc(Cl)c1 | 19µM* | 1% | ? | ? | 15% | 3%
Cc1cccc(/C(N)=N/OC(=O)COc2ccccc2Cl)c1 | 19µM* | 22% | ? | ? | 16% | ?
Cc1ccc(NS(=O)(=O)c2cc(NC(=O)c3ccc4c(c3)NC(=O)CS4)ccc2C)c(C)c1 | -17% | -7% | -26% | 18µM* | -8% | -42%
CCc1ccc(-c2nc(CSCC(=O)N3CCN(c4ncccn4)CC3)c(C)o2)cc1 | -17% | 0% | -13% | 15µM* | -2% | -81%
COc1cc(SC)ccc1C(=O)NC(C)C | -4% | -3% | 4% | 23% | -4% | -2%
O=C(Nc1ccc2c(c1)OCCO2)C(=O)c1c[nH]c2ccccc12 | 0.19µM* | ? | ? | ? | 0.1µM* | .
CCN(c1ccc(NS(=O)(=O)c2cc(Cl)ccc2Cl)cc1)C(C)C | -2% | 0% | 5% | -2% | 13% | -25%
O=C(NC1CCCCC1)c1cc(-c2cccc(Cl)c2)on1 | -13% | ? | ? | ? | ? | .

Bioassay records (PubChem)
